Assay outcomes as filed in PubChem.
ELG1 DNA repair: ELG1-dependent DNA repair inhibition; HEK293T ELG1-luciferase reporter, luminescence, 16 h; DNA damage induced by 5-fluorouridine; Potency, µM (highest dose often 46.1 µM), for inactives: at the highest dose activity change, negative = inhibition, usual class: inhibitors; 330,000 compounds, 2.3% hits; AID 504467; further: potency means the concentration at half of the fitted maximal effect; nearly all actives have a fitted effect of over 55% in size
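Cells (2,000 per well) received 5-fluorouridine plus test compound or DMSO and were incubated 16 hr at 37 °C, 5% CO2. Luciferase activity was read by luminescence 30 min after ONE-Glo addition; signal suppression marked inhibition of damage-induced ELG1 function.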
RORgamma inh: inhibitors of mouse ROR gamma transcriptional activity; P51450; 310,000 compounds, 5.4% hits; Potency, µM (highest dose often 53.6 µM), without a hit: at the highest dose activity change, negative = inhibition, hits mostly inhibitors; Drosophila S2 Gal4-RORgamma UAS-luciferase reporter, 20 h; further: potency means the concentration at half of the fitted maximal effect; nearly all actives have a fitted effect of over 60% in size
Target sequence (P51450 whole entry, looked up, the tested form may be a part): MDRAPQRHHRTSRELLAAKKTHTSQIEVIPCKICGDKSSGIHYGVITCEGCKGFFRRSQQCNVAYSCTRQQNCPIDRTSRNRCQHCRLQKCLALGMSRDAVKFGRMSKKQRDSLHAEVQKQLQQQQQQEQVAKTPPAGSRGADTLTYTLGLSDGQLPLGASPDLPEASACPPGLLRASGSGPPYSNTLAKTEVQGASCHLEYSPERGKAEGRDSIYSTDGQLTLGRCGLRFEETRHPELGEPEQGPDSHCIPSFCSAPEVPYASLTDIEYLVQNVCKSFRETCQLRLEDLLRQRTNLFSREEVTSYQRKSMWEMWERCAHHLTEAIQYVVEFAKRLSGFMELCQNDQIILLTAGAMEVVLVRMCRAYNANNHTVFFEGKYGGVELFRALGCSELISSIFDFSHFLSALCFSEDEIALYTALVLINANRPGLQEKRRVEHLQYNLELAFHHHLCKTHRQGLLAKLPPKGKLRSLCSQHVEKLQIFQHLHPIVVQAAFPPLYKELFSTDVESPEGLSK
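In this cell-based reporter format, copper sulfate (700 uM final) drives Gal4–ROR gamma fusion expression from a metallothionein promoter in Drosophila Schneider cells; compounds preincubated 1 hr, reporter read after 20 hr at ambient temperature.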
VP16 counter: Gal4-VP16 reporter inhibition counter-screen | Drosophila S2 Gal4-VP16 UAS-luciferase, luminescence, 20 h | Potency, µM (top dose mostly 53.6 µM), for the others: at the highest dose activity, negative = inhibition, hits mostly inhibitors | 310,000 compounds, 3.5% hits;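 further: Gal4-VP16 expression switched on by copper sulfate through the metallothionein promoter; potency means the concentration at half of the fitted maximal effect; nearly all actives have a fitted effect of over 50% in size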
IL-1B inflam inh: blocks inflammasome-driven IL-1 beta release; THP-1 LPS/ATP IL-1B secretion, AlphaLISA, 16 h; stronger effect = lower value; activity change, % at 57.5 µM; AID 743279; 360,000 compounds, 4.7% hits; in the data active means activity change below about -50%; inconclusive means mostly about -30% to -49%
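THP-1 cells pretreated 1 hr with compounds (up to 57.5 uM final), then stimulated with LPS (250 ng/mL final) plus ATP (1.25 mM final); secreted IL-1B measured by AlphaLISA after 16 hr, decreased signal indicating inhibition.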
TDP1 cell CPT: growth inhibition of DT40 Tdp1-/-;hTDP1 cells with camptothecin (screen for TDP1 inhibitors). chicken DT40 Tdp1-/-;hTDP1 cells + 20 nM CPT, ATP luminescence, 48 h. Potency, µM (titrated, usually from 46.2 µM), without a hit: at the top dose activity change, negative = growth inhibition, actives largely listed as inhibitors. 420,000 compounds, 12% hits. AID 686979; further: potency means the concentration at half of the fitted maximal effect; nearly all actives have a fitted effect of over 55% in size
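Chicken DT40 Tdp1-/- cells complemented with human TDP1, 400 cells/well, exposed to compounds plus 20 nM camptothecin for at least 48 h at 37 C; viability read as ATP content by CellTiter-Glo luminescence.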
TDP1 cell noCPT: qHTS for Inhibitors of human tyrosyl-DNA phosphodiesterase 1 (TDP1): qHTS in cells in absence of CPT. DT40 Tdp1-/- hTDP1 cells, no CPT, ATP luminescence, 48 h. Potency, µM (doses to about 46.2 µM), for the others: at the top dose activity change, negative = growth inhibition, most hits filed as inhibitors. 420,000 compounds, 15% hits; further: potency means the concentration at half of the fitted maximal effect; nearly all actives have a fitted effect of over 55% in size
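Growth of hTDP1-complemented DT40 Tdp1-knockout cells is measured by ATP luminescence after at least 48 hr compound exposure at 37 °C, with DMSO substituting for the 20 nM CPT used in the parallel screen.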
* = called active by the depositor; ? = inconclusive; / = no result shown; [ ] = dose if it differs, or a comment. Sampled rows, rich in hits. Any-hit rate of the full collection: about 21%. Unless noted, the call rests on the fitted dose curve; in most records, active means well fitted curve in the direction sought with a large enough effect; inconclusive means small, poorly fitted or top-dose-only effect, or another doubt; inactive means no such curve, though single readings can be large; an effect the other way counts as inactive or inconclusive. On the % scale 0 is the no-effect control and ±100 the full control effect.

SMILES | ELG1 DNA repair | RORgamma inh | VP16 counter | IL-1B inflam inh | TDP1 cell CPT | TDP1 cell noCPT
CN1CCN(Cc2c(O)ccc3c(=O)c(Oc4ccccc4Cl)c(C(F)(F)F)oc23)CC1 | -2% | -6% | 13% | 8 | ? | -7%
COc1cc(-c2nnc(SCC(=O)Oc3ccc(C)cc3C)o2)cc(OC)c1OC | / | / | / | / | 1% | 1%
Cc1ccc(C(c2sc3nc(-c4ccco4)nn3c2O)N2CCN(c3ccc(F)cc3)CC2)cc1 (stereo not drawn) | / | / | / | / | -1% | -8%
Cc1nn(-c2ccccc2)c2nc(-c3ccncc3)cc(C(=O)NCc3ccco3)c12 | ? | 8% | -19% | -2 | ? | 18µM*
CN(C)CCCN(C(=O)c1ccc(S(=O)(=O)N(C)Cc2ccccc2)cc1)c1nc2cc3c(cc2s1)OCO3 | -7% | 8.9µM* | ? | -51* | -72% | 16µM*
COc1ccc(Cc2nc3ccc(C(=O)NCC(C)(C)OC)cc3o2)cc1 | ? | 29% | 5% | -13 | ? | ?
Cc1ccc(-c2nc3ccccc3n2C(C)C(=O)NC(C)(C)C)cc1 (stereo not drawn) | / | / | / | 3 | 9% | -17%
COC(=O)c1cc2oc(C)cc2n1CC(=O)Nc1ccc(OC)c(OC)c1 | / | / | / | / | -2% | 0%
Cc1ccc(C(O)c2ncc(-c3cccc4ccccc34)[nH]2)c(C)c1 (stereo not drawn) | / | / | / | -9 | ? | ?
NC(=O)c1nsc(C(=O)N(c2ccccc2)C(C(=O)NC2CCCCC2)c2ccc(O)cc2)c1N (stereo not drawn) | -8% | 25% | 5% | 4 | 4% | ?
CN1CCN(c2ccccc2NC(=O)c2ccc(-c3ccccc3[N+](=O)[O-])o2)CC1 | -21% | 6% | 7% | 0 | 15µM* | 16µM*
CCCN(C(=O)c1nn(-c2ccc(OC)c(Cl)c2)c(=O)c2c1c1ccccc1n2C)c1ccccc1F | / | / | / | / | -2% | -14%
CCCC(=O)NCCc1nc2ccccc2n1CC(=O)c1ccccc1 | -8% | 14% | -3% | 5 | -11% | -6%
O=C(COc1ccccc1[N+](=O)[O-])c1ccccc1 | ? | 13% | 1%[10 µM] | -18 | 3.7µM* | 5.2µM*
Cc1ccc(CN2CCN(Cc3cccc(-n4cccn4)c3)CC2CCO)cc1 (stereo not drawn) | ? | ? | -2% | -1 | 12µM* | ?
C[C@@H]1CN([C@H](C)CO)C(=O)c2c(c3ccccc3n2C)-c2ccccc2CO[C@H]1CN(C)C(=O)CCC(F)(F)F | / | / | / | 14 | ? | ?
CC(=O)NC(=S)Nc1cccc2c(C)cc(C)nc12 | 5% | 1.6µM* | 11µM* | 27 | 1% | -10%
COCCCN1CN(Cc2ccccc2)CNC1=S | 1% | 11µM* | ? | 20 | ? | -7%
Cc1[nH]c(-c2ccc(F)cc2)cc1C(=O)N1CCN(c2ccc(Cl)cc2)CC1 | -28% | ? | 2% | -29 | ? | ?
COc1ccc(CNc2cc(NCCCO)c([N+](=O)[O-])c3nonc23)cc1 | 21µM* | -13% | ? | 35 | 21µM* | 6.5µM*
O=C(CC(C(=O)c1ccccc1)c1ccccc1)c1ccccc1 (stereo not drawn) | / | / | / | ? | ? | 21µM*
